# Reference: PubChem BioAssay
# Results filed as inconclusive are left out. Calls of active or inactive are those of the source.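 The calls were made as follows, unless noted: active = GFP signal, as percent of the solvent control, above the screen mean plus 3 SD, about 149; inconclusive = no reading because the compound's own fluorescence upset strain identification; inactive = the rest.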
# Legend:
# [1] = rapamycin-like changes in RPL19A-GFP expression – cell-based, S. cerevisiae, multiplex flow cytometry, primary screen (AID 1862; in the data active = percent of DMSO control GFP below about 86%;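 also: lower values mimic rapamycin by blocking the RPL19A rise seen in DMSO cells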); details: S. cerevisiae RPL19A-GFP strain, flow cytometry fluorescence, 3 h; at 10 µM; stronger effect = lower value
# [2] = TOR pathway GLN3 branch reporter MEP2-GFP changes – S. cerevisiae, multiplex flow cytometry, primary screen (AID 1867;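 active = GFP response, as percent of the DMSO control, above the screen-wide mean plus 3 SD, about 139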;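 also: median GFP channel fluorescence of barcode-gated MEP2-GFP cells measured by flow cytometry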); details: S. cerevisiae MEP2-GFP strain, 3 h, at 10 µM, stronger effect = higher value, 100% means same as DMSO wells
# [3] = TOR pathway RTG branch CIT2 reporter changes – S. cerevisiae, GFP fusion, multiplex flow cytometry, primary screen (AID 1870;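 active = percent response above a set limit, the screen-wide mean plus 3 SD, cut at about 130% in these data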;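 also: barcoded CIT2-GFP strain pooled with four other GFP strains with rapamycin as positive control; median GFP fluorescence per well over plate mean of DMSO wells so 100% = DMSO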); details: S. cerevisiae CIT2-GFP expression, 3 h, at 10 µM, stronger effect = higher value
# [4] = TOR pathway LAP4-GFP level changes – S. cerevisiae, multiplex flow cytometry, primary screen (AID 1873); details: S. cerevisiae LAP4-GFP expression, 3 h, at 10 µM, stronger effect = higher value
# [5] = yeast AGP1-GFP level changes, GLN3 branch – cell-based, multiplex flow cytometry, S. cerevisiae, primary screen (AID 1887;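 active = GFP signal above the screen-wide mean plus 3 SD, that is over about 124.5% of the solvent control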;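 also: AGP1-GFP fusion strain of S. cerevisiae within a five-strain barcoded multiplex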); details: 3 h, at 10 µM, stronger effect = higher value
# [6] = reduced mouse 2C T cell binding to pMHC/ICAM-1 vesicles – MLPCN validation set, flow cytometry, LFA-1/ICAM-1 modulator project, pilot screen (AID 2523;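 active = response below a set limit, under 55% cells CD8-positive and vesicle-bound, and CD8 cells' 90th-percentile brightness under 279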;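 as to vesicle binding response: mean PE anti-B7-1 fluorescence of CD8+ cells relative to row control; 100% = QL9-loaded vesicles with DMSO vehicle in the same plate row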); details: 2C mouse CD8+ T cells, at 7 µM, stronger effect = lower value; double positive events: measured here: CD8+/vesicle+ event percentage
# [7] = target: Integrin beta-1 (Homo sapiens) + Integrin alpha-4 (Homo sapiens) (UniProt P13612+P05556); test: alpha4beta1 integrin LIBS antibody binding reduction – U937 cells, HUTS-21 mAb, flow cytometry, validation set, VLA-4 allosteric modulator project, pilot screen (AID 2674;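 active = inhibition above 50%, about 3 SD of the validation set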;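 also: antibody binding induced by the VLA-4 ligand LDV present at three times its Kd; 0% = LDV ligand with antibody and no compound and 100% = antibody without LDV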); details: HUTS-21 LIBS mAb binding, at 6.7 µM, stronger effect = higher value, binding induced by LDV ligand
# Chain of Integrin beta-1 (Homo sapiens) + Integrin alpha-4 (Homo sapiens) (P05556 whole entry, looked up): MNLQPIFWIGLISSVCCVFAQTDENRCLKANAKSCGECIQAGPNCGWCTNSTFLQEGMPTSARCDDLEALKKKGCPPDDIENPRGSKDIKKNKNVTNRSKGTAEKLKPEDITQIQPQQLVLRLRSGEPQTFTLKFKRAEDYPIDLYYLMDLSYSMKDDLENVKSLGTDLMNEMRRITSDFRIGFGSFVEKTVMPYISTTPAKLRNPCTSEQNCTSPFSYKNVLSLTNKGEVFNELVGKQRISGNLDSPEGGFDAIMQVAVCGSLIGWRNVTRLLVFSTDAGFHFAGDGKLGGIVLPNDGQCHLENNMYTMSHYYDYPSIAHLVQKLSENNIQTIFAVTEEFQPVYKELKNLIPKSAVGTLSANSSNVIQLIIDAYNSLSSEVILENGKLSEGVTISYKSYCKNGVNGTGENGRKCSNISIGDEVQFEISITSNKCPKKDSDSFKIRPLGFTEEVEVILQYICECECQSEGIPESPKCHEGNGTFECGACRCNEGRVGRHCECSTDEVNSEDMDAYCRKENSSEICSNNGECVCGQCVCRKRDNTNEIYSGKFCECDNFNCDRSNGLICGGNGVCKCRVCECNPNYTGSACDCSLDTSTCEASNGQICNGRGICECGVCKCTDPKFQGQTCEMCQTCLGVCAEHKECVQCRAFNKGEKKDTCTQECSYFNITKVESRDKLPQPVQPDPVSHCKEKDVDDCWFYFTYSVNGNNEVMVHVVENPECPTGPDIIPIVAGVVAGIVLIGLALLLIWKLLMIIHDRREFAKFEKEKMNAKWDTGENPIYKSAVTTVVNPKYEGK
# Chain of Integrin beta-1 (Homo sapiens) + Integrin alpha-4 (Homo sapiens) (P13612 whole entry, looked up): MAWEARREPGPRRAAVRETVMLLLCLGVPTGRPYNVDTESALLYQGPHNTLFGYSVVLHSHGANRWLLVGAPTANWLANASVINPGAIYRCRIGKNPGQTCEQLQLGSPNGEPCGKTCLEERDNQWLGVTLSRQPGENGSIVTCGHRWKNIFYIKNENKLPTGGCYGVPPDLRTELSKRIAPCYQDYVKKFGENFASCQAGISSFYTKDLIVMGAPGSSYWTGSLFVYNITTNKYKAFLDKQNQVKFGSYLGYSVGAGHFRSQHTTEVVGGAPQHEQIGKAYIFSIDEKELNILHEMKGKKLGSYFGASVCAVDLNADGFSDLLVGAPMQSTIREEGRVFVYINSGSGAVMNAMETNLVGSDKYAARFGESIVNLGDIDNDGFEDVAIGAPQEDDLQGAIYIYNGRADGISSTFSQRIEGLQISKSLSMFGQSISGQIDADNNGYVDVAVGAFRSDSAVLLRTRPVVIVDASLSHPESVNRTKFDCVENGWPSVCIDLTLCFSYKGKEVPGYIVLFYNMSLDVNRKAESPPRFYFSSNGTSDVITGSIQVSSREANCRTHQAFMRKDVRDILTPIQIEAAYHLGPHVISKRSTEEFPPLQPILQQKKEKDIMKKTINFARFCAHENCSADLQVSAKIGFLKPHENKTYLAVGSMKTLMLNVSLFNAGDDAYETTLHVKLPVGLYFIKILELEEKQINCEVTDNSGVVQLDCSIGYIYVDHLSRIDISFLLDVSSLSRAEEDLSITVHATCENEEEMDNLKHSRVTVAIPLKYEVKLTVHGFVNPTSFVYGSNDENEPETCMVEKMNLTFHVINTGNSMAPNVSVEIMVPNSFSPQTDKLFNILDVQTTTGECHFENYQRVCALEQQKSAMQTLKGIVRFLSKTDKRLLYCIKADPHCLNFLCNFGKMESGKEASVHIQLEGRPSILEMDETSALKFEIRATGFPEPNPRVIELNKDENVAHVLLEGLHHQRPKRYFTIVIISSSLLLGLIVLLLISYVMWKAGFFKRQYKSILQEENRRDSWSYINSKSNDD
# [8] = calorie-restriction mimetic ROS inhibitors, yeast – validation compound set, pilot screen (AID 2706;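 active = superoxide response below 65% of plate, a cut near 3 SD across the whole screen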;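 also: yeast exposed to compound for one week at 30 degrees C before staining; 100% = mean of all compound wells on the same plate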); details: S. cerevisiae aging, superoxide DHE fluorescence; at 10 µM; stronger effect = lower value
# [9] = target: Beta-adrenergic receptor kinase 1 (Homo sapiens) (UniProt P25098); test: GRK2 binders displacing RNA aptamer, biochemical, validation, human GRK2, bead flow cytometry (AID 488806;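 active = aptamer binding inhibition above 30%, about 3 SD of noise from non-fluorescent compounds; inactive = inhibition at or below 30%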); details: bead-bound GRK2, FAM-aptamer displacement, at 10 µM, stronger effect = higher value
# Chain of Beta-adrenergic receptor kinase 1 (Homo sapiens) (P25098 whole entry, looked up): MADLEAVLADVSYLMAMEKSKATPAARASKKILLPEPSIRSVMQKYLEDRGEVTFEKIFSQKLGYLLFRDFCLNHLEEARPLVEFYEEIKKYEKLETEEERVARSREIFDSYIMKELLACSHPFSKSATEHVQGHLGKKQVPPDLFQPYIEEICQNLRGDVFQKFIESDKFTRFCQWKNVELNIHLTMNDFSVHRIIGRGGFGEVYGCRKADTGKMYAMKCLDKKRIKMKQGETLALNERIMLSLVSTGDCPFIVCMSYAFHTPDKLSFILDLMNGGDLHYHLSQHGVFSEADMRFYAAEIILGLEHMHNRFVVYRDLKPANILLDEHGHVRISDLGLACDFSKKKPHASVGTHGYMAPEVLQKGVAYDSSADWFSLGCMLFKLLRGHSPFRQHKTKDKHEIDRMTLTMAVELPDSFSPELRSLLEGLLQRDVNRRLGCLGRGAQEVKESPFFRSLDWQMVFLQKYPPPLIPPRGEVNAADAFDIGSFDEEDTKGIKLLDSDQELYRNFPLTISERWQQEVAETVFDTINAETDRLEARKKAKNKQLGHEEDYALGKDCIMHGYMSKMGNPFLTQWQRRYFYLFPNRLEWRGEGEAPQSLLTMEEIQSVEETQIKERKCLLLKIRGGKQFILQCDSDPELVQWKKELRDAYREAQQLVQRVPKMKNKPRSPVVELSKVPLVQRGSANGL
# [10] = target: Beta-2 adrenergic receptor (Homo sapiens) (UniProt P07550); test: agonist-induced loss of surface beta2AR – cell-based, FAP fluorogen, flow cytometry, validation set, pilot screen (AID 504459;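 active = percent response above 42, roughly 3 SD of non-fluorescent test compounds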;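 also: agonist-driven loss of surface beta2AR via internalization measured by FAP dye flow cytometry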); details: Am2.2-beta2AR cells, at 10 µM, stronger effect = higher value
# Chain of Beta-2 adrenergic receptor (Homo sapiens) (P07550 whole entry, looked up): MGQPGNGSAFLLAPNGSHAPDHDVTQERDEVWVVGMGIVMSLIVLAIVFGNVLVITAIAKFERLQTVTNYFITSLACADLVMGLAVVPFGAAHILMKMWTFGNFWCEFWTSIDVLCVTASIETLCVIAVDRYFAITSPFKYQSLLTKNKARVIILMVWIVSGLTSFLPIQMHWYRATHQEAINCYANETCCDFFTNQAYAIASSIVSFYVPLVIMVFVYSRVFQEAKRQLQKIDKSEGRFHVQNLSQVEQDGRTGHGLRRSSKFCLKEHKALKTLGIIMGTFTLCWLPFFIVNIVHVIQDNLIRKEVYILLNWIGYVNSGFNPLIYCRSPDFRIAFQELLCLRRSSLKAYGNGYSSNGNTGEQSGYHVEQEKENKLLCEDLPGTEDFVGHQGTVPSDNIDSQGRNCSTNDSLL
# [11] = target: AP-2 complex subunit beta (Homo sapiens) (UniProt P63010); test: beta-arrestin/AP2 interaction blockers – biochemical, validation set, GST-AP2 beads, flow cytometry, pilot screen (AID 504541;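 active = inhibition above 54%, about 3 SD of non-fluorescent compounds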;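 also: AP2 carries R879A mutation and is captured from E. coli lysate; bead-bound FITC arrestin peptide fluorescence measuring arrestin peptide binding to AP2; 0% = DMSO wells and 100% = excess unlabeled arrestin peptide control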); details: FITC arrestin peptide, at 10 µM, stronger effect = higher value, AP2 beta2 appendage fragment, R879A mutant
# Chain of AP-2 complex subunit beta (Homo sapiens) (P63010 whole entry, looked up, the tested form may be a part, one chain of several): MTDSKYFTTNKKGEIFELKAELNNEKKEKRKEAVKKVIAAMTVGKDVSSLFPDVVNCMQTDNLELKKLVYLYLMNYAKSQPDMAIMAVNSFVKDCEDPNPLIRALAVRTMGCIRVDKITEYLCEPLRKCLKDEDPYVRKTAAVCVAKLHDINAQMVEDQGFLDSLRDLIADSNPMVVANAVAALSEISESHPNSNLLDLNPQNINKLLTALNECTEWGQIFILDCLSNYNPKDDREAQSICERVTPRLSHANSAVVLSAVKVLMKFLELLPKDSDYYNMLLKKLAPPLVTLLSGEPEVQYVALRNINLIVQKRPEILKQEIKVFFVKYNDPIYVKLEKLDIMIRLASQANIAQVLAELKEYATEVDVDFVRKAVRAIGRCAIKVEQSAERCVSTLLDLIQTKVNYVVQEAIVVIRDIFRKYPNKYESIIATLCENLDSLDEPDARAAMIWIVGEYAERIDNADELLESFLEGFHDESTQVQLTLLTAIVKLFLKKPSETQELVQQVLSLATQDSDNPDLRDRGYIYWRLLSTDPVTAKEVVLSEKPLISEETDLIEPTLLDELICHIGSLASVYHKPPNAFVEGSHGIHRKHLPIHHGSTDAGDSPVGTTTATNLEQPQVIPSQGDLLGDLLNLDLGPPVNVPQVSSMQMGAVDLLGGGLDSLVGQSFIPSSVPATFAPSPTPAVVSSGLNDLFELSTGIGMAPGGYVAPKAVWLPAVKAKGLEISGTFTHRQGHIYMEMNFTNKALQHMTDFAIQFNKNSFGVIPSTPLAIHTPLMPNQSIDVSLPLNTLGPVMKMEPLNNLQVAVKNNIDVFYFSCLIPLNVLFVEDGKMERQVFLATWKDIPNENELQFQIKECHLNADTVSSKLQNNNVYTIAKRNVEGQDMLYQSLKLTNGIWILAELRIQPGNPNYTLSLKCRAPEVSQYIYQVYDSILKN
# [12] = cytosolic pH regulators acting via V-ATPase – S. cerevisiae, pHLuorin, HTS validation (AID 504600; in the data active = response above about 15%;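 also: plate controls were DMSO for no effect and reference compound for full effect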); details: V-ATPase proton transport, at 10 µM, stronger effect = higher value
# [13] = test system: anti-desmoglein-3 scFv antibody binding to human DSG3; test: blockers of pathogenic pemphigus antibody–desmoglein-3 binding – biochemical, validation compound set, bead-based, flow cytometry, pilot screen (AID 588368;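 active = binding below the plate cutoff, the plate median minus 3 SD, with a reading above zero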;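 also: signal is the median channel fluorescence of bead-bound GFP antibody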); details: Protein G beads, DSG3-Fc, scFv-GFP binding, at 10 µM, stronger effect = lower value
# [14] = Nile Red efflux blockade in pump-expressing yeast – validation compound set, multiplex, phenotypic, pilot screen (AID 588506;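 active = efflux inhibition above 0.42, the validation set average plus 4 SD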;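 also: Nile Red retained in cells so higher fluorescence means more efflux inhibition; 0 = negative control wells and 1 = enniatin B 25 µM full block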); details: S. cerevisiae pump-expressing triplex, Nile Red efflux flow cytometry; at 10 µM; stronger effect = higher value; the pumps come from Candida albicans
# [15] = target: ATP-binding cassette sub-family B member 6 (Homo sapiens) (UniProt Q9NP58); test: blockers of ABCB6-driven porphyrin uptake – K562-ABCB6 cells, flow cytometry, validation set, pilot screen (AID 588550;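 active = inhibition above the screen-wide mean plus 3 SD, about 51%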;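 also: 0% = DMSO wells and 100% = benzethonium chloride 70 µM positive control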); details: K562-ABCB6 porphyrin accumulation, 1 h, at 10 µM, stronger effect = higher value
# Chain of ATP-binding cassette sub-family B member 6 (Homo sapiens) (Q9NP58 whole entry, looked up): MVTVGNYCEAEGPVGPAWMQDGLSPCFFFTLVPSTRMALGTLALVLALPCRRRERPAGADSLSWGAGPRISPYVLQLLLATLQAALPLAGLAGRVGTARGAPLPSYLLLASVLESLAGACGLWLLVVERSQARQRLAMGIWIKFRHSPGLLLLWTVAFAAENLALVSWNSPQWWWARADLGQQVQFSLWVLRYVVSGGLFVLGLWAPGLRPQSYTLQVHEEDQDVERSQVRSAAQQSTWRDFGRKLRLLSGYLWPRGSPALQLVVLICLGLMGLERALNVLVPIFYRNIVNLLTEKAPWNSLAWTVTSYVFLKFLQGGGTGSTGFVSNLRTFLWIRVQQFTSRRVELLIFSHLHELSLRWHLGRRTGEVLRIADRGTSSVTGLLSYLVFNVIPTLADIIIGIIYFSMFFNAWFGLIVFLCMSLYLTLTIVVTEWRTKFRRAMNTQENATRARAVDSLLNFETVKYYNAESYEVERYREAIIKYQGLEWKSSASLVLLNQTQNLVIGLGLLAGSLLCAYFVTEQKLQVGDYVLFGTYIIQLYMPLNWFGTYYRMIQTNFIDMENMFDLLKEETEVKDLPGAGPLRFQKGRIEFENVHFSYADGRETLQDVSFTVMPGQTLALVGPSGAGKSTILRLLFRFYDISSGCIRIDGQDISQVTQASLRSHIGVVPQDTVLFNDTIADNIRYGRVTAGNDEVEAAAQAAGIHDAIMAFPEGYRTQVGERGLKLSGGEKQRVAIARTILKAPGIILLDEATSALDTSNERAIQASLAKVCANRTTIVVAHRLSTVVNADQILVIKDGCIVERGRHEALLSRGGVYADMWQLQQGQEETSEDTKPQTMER
# [16] = AML differentiation inducers, ER-HoxA9 marrow cells – cell-based, GFP/MAC1 double positive, flow cytometry, validation set, primary screen (AID 588685;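 active = differentiation response of at least 50%, scaled between solvent and reference control, from cells with both markers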;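 also: compound exposure lasts four days before antibody staining and flow analysis; 0% = DMSO wells and 100% = 5 µM fulvestrant positive control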); details: stronger effect = higher value, normalized: vehicle 0, fulvestrant 100
Structure (SMILES),percent of DMSO control GFP [1],GFP response vs DMSO [2],percent response of DMSO control [3],GFP response vs DMSO [4],"GFP response, % of DMSO [5]",double positive events [6],vesicle binding response [6],inhibition [7],superoxide response (% of plate) [8],aptamer binding inhibition [9],response [10],inhibition [11],response [12],binding (% of control) [13],efflux inhibition (fraction of control) [14],inhibition [15],differentiation response [16]
CCOc1ccc(OCCSc2nc3ccccc3[nH]2)cc1,98.2% (inactive),98.5% (inactive),101% (inactive),108% (inactive),83.3% (inactive),60.3%,186% (inactive),16% (inactive),107% (inactive),4% (inactive),-17.3% (inactive),-5.21% (inactive),1.04% (inactive),98.7% (inactive),0.05 (inactive),3% (inactive),-7.2% (inactive)
COc1cccc(CC(=O)NCC2COc3ccccc3O2)c1OC (stereo not given),103% (inactive),105% (inactive),101% (inactive),102% (inactive),106% (inactive),60.9%,230% (inactive),6.95% (inactive),92.8% (inactive),2% (inactive),3.04% (inactive),-3.19% (inactive),-3.58% (inactive),103% (inactive),-0.1 (inactive),63% (active),-6.03% (inactive)
COc1cccc(N2C(=O)CC(c3c[nH]c4ccccc34)C2=O)c1 (stereo not given),108% (inactive),103% (inactive),110% (inactive),106% (inactive),97.1% (inactive),61.9%,159% (inactive),-42.6% (inactive),95.3% (inactive),1% (inactive),12% (inactive),10% (inactive),-0.64% (inactive),105% (inactive),0 (inactive),-26% (inactive),-13.3% (inactive)
O=C1CN(O)C=C2N=c3ccccc3=C2N1c1ccc([N+](=O)[O-])cc1,106% (inactive),108% (inactive),107% (inactive),101% (inactive),107% (inactive),61.3%,124% (inactive),-17.2% (inactive),106% (inactive),2% (inactive),-10.9% (inactive),-5.08% (inactive),1% (inactive),100% (inactive),-0.13 (inactive),19% (inactive),-3.11% (inactive)
OCCOCCN1CCN(C(c2ccccc2)c2ccc(Cl)cc2)CC1 (stereo not given),90.4% (inactive),114% (inactive),95.2% (inactive),77% (inactive),93.8% (inactive),66.8%,218% (inactive),-0.33% (inactive),95% (inactive),1% (inactive),3.36% (inactive),0.96% (inactive),1.14% (inactive),110% (inactive),-0.38 (inactive),12% (inactive),-1.64% (inactive)
